Bioassay records from PubChem BioAssay.
ALOX12 inh: inhibitors of human 12S-lipoxygenase ALOX12 | AID 1671190 | purified 12hLO, xylenol orange hydroperoxide absorbance | 580,000 compounds, 1.1% hits | Potency, µM (series often up to 108 µM), for inactives: at the top dose activity change, negative = inhibition, usual class: inhibitors | P18054; note: potency is the fitted concentration of half-maximal effect
Target sequence (P18054 whole entry, looked up): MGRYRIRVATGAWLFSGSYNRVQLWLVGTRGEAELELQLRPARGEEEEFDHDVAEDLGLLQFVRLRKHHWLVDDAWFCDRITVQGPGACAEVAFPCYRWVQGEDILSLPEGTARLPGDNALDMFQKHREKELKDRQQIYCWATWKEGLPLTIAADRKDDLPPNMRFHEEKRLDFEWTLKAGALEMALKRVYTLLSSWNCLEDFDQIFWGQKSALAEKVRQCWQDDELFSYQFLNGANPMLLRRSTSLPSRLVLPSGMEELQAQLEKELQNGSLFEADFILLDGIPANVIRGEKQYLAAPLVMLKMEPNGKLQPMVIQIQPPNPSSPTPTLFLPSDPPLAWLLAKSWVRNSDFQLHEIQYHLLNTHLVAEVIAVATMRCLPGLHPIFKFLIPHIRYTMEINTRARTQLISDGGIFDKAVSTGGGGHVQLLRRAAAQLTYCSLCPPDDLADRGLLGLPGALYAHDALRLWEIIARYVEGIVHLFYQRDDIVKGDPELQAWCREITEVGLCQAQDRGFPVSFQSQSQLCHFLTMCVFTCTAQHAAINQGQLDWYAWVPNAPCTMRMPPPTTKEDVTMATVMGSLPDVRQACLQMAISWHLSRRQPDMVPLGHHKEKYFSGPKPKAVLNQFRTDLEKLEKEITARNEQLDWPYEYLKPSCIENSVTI
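Purified human 12hLO (150 nM final) in 25 mM Hepes, 0.01% Triton X-100, pH 7.0 was preincubated 15 min at room temperature with compound. Then 40 uM arachidonic acid was added, 30 min. Hydroperoxide was read by Fe-XO absorbance ratio 573/405 nm.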
IL-1B inflam inh: blocks inflammasome-driven IL-1 beta release; 360,000 compounds, 4.7% hits; activity change, % at 57.5 µM; THP-1 LPS/ATP IL-1B secretion, AlphaLISA, 16 h; hits give low values; in the data active = activity change below about -50%; inconclusive = mostly about -30% to -49%
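THP-1 cells pretreated 1 hr with compounds (up to 57.5 uM final), then stimulated with LPS (250 ng/mL final) plus ATP (1.25 mM final); secreted IL-1B measured by AlphaLISA after 16 hr, decreased signal indicating inhibition.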
HT1080 IDH1KD tx: toxicity to HT-1080 IDH1 knockdown cells (counter line) | HT-1080 IDH1 knockdown viability, ATP luminescence, 48 h | Potency, µM (top dose mostly 46.1 µM), inactives show at the highest dose activity, negative = toxicity, hits mostly cytotoxic | 360,000 compounds, 2% hits;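 note: potency is the fitted concentration of half-maximal effect; 0% = DMSO wells and -100% = cell-free medium wells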
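CellTiter-Glo luminescence after 48 h compound exposure at 37 degrees C of IDH1-knockdown HT-1080 cells in 5% FBS RPMI. %Activity scaled between DMSO wells and cell-free media wells, with curves fitted and assigned curve classes.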
TDP1 cell noCPT: qHTS for Inhibitors of human tyrosyl-DNA phosphodiesterase 1 (TDP1): qHTS in cells in absence of CPT; DT40 Tdp1-/- hTDP1 cells, no CPT, ATP luminescence, 48 h; AID 686978, 2013; 420,000 compounds, 15% hits; Potency, µM (series often up to 46.2 µM), for inactives: at the highest dose activity change, negative = growth inhibition, usual class: inhibitors; note: potency is the fitted concentration of half-maximal effect; nearly all actives have a fitted effect of over 55% in size
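Growth of hTDP1-complemented DT40 Tdp1-knockout cells is measured by ATP luminescence after at least 48 hr compound exposure at 37 °C, with DMSO substituting for the 20 nM CPT used in the parallel screen.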
HT1080NT lethal: kills 2HG-producing HT-1080-NT fibrosarcoma cells; Potency, µM (titrated, usually from 46.1 µM), inactives show at the highest dose activity, negative = less viability, actives largely listed as cytotoxic; HT-1080-NT fibrosarcoma viability, CellTiter-Glo ATP luminescence, 48 h; 360,000 compounds, 1.6% hits; AID 686970;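 note: NT is the 2HG producing partner of a matched IDH1 knockdown line; potency is the fitted concentration of half-maximal effect; 0% = DMSO-treated cells and -100% = media-only wells without cells; nearly all actives have a fitted effect of over 55% in size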
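Read-out is CellTiter-Glo luminescence after 10 minutes at room temperature, following 48 hours' compound treatment of HT-1080-NT cells (750 cells/well, RPMI, 5% FBS, 37 degrees C).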
TDP1 cell CPT: DT40-hTDP1 cell growth loss with CPT; 420,000 compounds, 12% hits; chicken DT40 Tdp1-/-;hTDP1 cells + 20 nM CPT, ATP luminescence, 48 h; Potency, µM (top dose mostly 46.2 µM), without a hit: at the highest dose activity change, negative = growth inhibition, actives largely listed as inhibitors; note: potency is the fitted concentration of half-maximal effect; nearly all actives have a fitted effect of over 55% in size
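Chicken DT40 Tdp1-/- cells stably complemented with human TDP1 were seeded at 400 cells/well in medium containing 20 nM camptothecin, exposed to pin-transferred compounds, and grown at 37 °C for at least 48 hr. Viability was read as ATP luminescence.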
Active calls of the source: *; u = inconclusive; x = no result shown; [ ] = another dose, or the depositor's remark. This excerpt belongs to a sample that is enriched for hits. Unless noted, calls come from the whole dose curve; as a rule, active = well fitted curve in the direction sought with a large enough effect; inconclusive = small, poorly fitted or top-dose-only effect, or another doubt; inactive = no such curve, though single readings can be large; an effect the other way counts as inactive or inconclusive. Unless noted, % is set by controls: 0 for no effect and ±100 for the full control effect.

SMILES | ALOX12 inh | IL-1B inflam inh | HT1080 IDH1KD tx | TDP1 cell noCPT | HT1080NT lethal | TDP1 cell CPT
COc1cccc(CN2C[C@@H]3C(=O)N(CCN4CCc5ccccc5C4)C(=O)[C@@H]3C2)c1OC | 27.6% | x | x | x | x | x
COc1ccc(C(C(=O)NC(C)(C)C)n2c(=O)c(-c3ccco3)nc3ccccc32)cc1 (stereo not drawn) | 25.1µM* | -18.4 | u | 23.1µM* | -20.8% | u
COC(=O)c1cc(NC(=O)c2sc3ncn(Cc4cccc(F)c4)c(=O)c3c2C)cc(C(=O)OC)c1 | -12.7% | x | x | u | x | -27.0%
COc1ccc(C(=O)N(Cc2cc(OC)c(OC)c(OC)c2)c2ccccn2)cc1 | 0.0% | x | x | 20.6µM* | x | u
O=C1CN(C(=O)c2cc(Br)c(Br)s2)c2ccccc2N1 | -15.0% | 19.4 | 20.6µM* | 13µM* | u | u
CC(=O)Nc1ccc(NC(=O)C2(C)Cc3c(-c4ccccc4)ccnc3O2)cc1 (stereo not drawn) | -11.3% | -9.9 | 6.7% | -27.9% | u | u
Cc1ccc(NC(=S)NCCSc2ccc(Cl)cc2)c(C)c1 | u | -5.5 | -0.5% | u | 2.5% | u
Cc1c(CC(=O)NCc2ccccc2)c(=O)oc2c(C)c(O)ccc12 | -16.4% | x | x | 13µM* | x | 13µM*
COc1ccc(C(=O)C/C(=C\C(=O)c2ccc(C)cc2)c2ccccc2)cc1 | 1.0% | -24.2 | -29.4% | 23.1µM* | u | 18.4µM*
CCOC(=O)C(C)Sc1ncc(-c2ccc(Cl)cc2)cn1 (stereo not drawn) | -6.6% | -17.5 | -8.1% | -12.3% | -5.9% | 4.61µM*
Cc1ccccc1CN1CCC(CNc2ncnc3onc(-c4ccc(Cl)cc4)c23)CC1 | -7.4% | x | x | 16.4µM* | x | u
COc1ccc2c(c1)c1c(c(=O)n(Cc3ccccc3)c(=O)n1Cc1cccc(Cl)c1)n2C | 0.0% | x | x | u | x | u
Cc1ccc(C(=O)NCC(c2cccs2)S(=O)(=O)c2ccccc2)cc1C (stereo not drawn) | -8.0% | x | x | 4.11µM* | x | 14.6µM*
CCC(=C(c1ccc(OC)cc1)c1ccc(OC)cc1)c1cn(CC(O)CN(CCO)CCO)c2ccccc12 (stereo not drawn) | u | u | -21.6% | 20.6µM* | u | u
CCn1c(=O)c2cc(C(=O)N3CCN(c4cccc(OC)c4)CC3)sc2c2ccccc21 | -11.3% | x | x | 13µM* | x | 18.4µM*
CCSc1nc2ccccc2n1C(=O)/C=C/c1ccc(OC)c(OC)c1 | 0.2% | -102.5* | 5.8µM* | 3.26µM* | 8.2µM* | 4.11µM*
Cc1ccc(NCC(=O)Nc2cc(Cl)ccc2-n2cncn2)c(Cl)c1 | -20.6% | x | x | x | x | x
CCC(C)(C)C1CCC2(CC1)NC(=O)N(CC(=O)N1CCN(c3ccccc3OC)CC1)C2=O (stereo not drawn) | -11.2% | -13.4 | -0.7% | 20.6µM* | -3.4% | 20.6µM*
COC(=O)[C@@H](NC(=O)Nc1ccc(OC)c(Cl)c1)C(C)C | 3.8% | x | x | x | x | x
CCCN(C(=O)c1nn(-c2ccc(OC)cc2)c(=O)c2c1c1ccccc1n2C)c1ccc(CC)cc1 | -20.6% | x | x | u | x | -17.2%
C=CCn1c(SCCC)nc2ccccc2c1=O | x | x | x | u | x | -7.7%
Cc1cccc(Nc2c3c(nc4ccccc24)CCC3)c1 | u | x | 20.6µM* | 18.4µM* | 14.6µM* | 14.6µM*
Cc1cnc(C(=O)N2C[C@H]3OC(=O)N(CCc4cccc(Cl)c4)[C@H]3C2)[nH]1 | 3.4% | x | x | x | x | x
COc1ccccc1CN(C)CC(=O)NC(=O)NC1CCCC1 | 29.6% | x | x | x | x | x
C[C@@H]1CN([C@@H](C)CO)C(=O)CCCn2nncc2CO[C@H]1CN(C)Cc1ccc(-c2ccccc2)cc1 | -25.7% | 26.9 | 8.4% | 16.4µM* | 11.6% | -0.5%
CN1CCN(C(=O)CCN2C(=O)/C(=C/c3ccc(F)cc3)SC2=S)CC1 | -16.6% | -102.0* | -10.3% | 18.4µM* | -6.9% | u
CCC1(c2ccccc2)SC(N)=NC1=O (stereo not drawn) | -2.4% | 9.4 | 22.3% | 4.1% | 17.4% | -3.5%
CN1CCCC2(CCN(C(=O)Cc3cccc4ccccc34)C2)C1=O (stereo not drawn) | 59.7% | x | x | x | x | x
